According to PubChem BioAssay (NCI):
Compounds without any hit were thinned out: in the full panel of roughly 83,000, 20% have a hit.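 A percent growth of 40 corresponds to 60% growth inhibition; 0 means no net growth; -100 means all cells died. Active threshold: below 10.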 Unmarked numbers belong to inactive results. Activity calls are given as the source filed them.

Tested on: OVCAR-3 ovarian
Experiment: NCI-60 one-dose screen, 48 h (100 = growth as untreated, 0 = no growth, -100 = all killed)
Settings: 10 µM unless noted

Row | Compound | growth
1 | N#Cc1c(N)nc(NCCO)nc1-c1ccc(F)cc1 | 110%
2 | CC/C=C\C[C@H](O)C/C=C1/C(=O)C=C[C@@H]1C/C=C\CCCCO | 2.43% (active)
3 | FC(F)(F)c1cc(Nc2ccc3cc(OCCCN4CCOCC4)ccc3n2)ccc1Cl | 48.1%
4 | N#C/C(=C\c1ccc(Br)cc1)n1nnc2cc(F)c(F)cc21 | 2.19% (active)
5 | CNC(=O)NCC1OC(n2cnc3c(NC(=O)Nc4ccccc4)ncnc32)C(O[Si](C)(C)C(C)(C)C)C1CC(=O)N(C)OC (centres undefined) | 7.61% (active)
6 | CN(C)CC1C(=O)O[C@H]2[C@H]1CC/C(COC(=O)c1cc3ccccc3[nH]1)=C\CC[C@@]1(C)O[C@@H]21 (some centres undefined) | -82.7% (active)
7 | S=C(Cc1ccc2c(c1)CCCC2)N1CCOCC1 | 107%
8 | Cc1cc(Cl)nc(NCc2cc(Nc3ccnc4cc(Cl)ccc34)ccc2F)n1 | 53.4%
9 | COC(=O)[C@]12CC[C@@H](C)[C@H](C)[C@@H]1C1=CC[C@@H]3[C@@]4(C)C(C=O)=C[C@@](C)(CO)[C@@H]4[C@H](O)C[C@@]3(C)[C@]1(C)CC2 | -91.9% (active)
10 | CCN1CCN(c2cc(C)nc(NCc3cc(Nc4ccnc5cc(Cl)ccc45)ccc3F)n2)CC1 | 101%
11 | C=CCOC1=CC(=O)c2ccccc2C1=O | -13.4% (active)
12 | COc1ccc(-c2nc(SC(C)C)nc(NNC(N)=S)c2C#N)cc1 | 18.2%
13 | Cc1cc(C)c2c(-c3nnc(N)s3)cc(=O)oc2c1 | 105%
14 | Oc1c(CN2CCCC2)cc(COCc2ccc(Br)cc2)c2cccnc12 | -4.02% (active)
15 | O=[N+]([O-])c1ccc(-c2cc(-c3ccc(Nc4nc(Nc5ccc(Cl)cc5)nc(Nc5ccc(Cl)cc5)n4)cc3)no2)cc1 | 241%
16 | O=C1/C(=C/c2ccc(F)cc2)C=C(c2ccccc2)N1CCc1ccccc1 | 53.1%
17 | O=C(O)c1ccc2c(c1Cl)C(=O)c1ccccc1C2=O | 99.5%
18 | COc1cc(N=Nc2ccc(N)cc2)c(OC)cc1N=Nc1ccccc1.[Cl][Zn][Cl] | 99.8%
19 | O=[N+]([O-])c1ccc(OCCO)cc1 | 99.9%

Row | Compound | growth
20 | CCN(CC)c1nc(SCC(=O)Nc2nc3ccc(C)cc3s2)nc(-c2ccccc2)c1C#N | 93.2%
21 | Cc1cc(NCCCCNc2ccnc3cc(Cl)ccc23)nc(Nc2ccc(C(=O)N3CCCC3)cc2)n1 | 60.6%
22 | COc1ccc(-c2nc3c(c(=O)n2C(C)=O)C(c2ccc(Cl)cc2)c2sc4c(Cl)cccc4c2O3)cc1 (centres undefined) | -71.4% (active)
23 | COc1ccc2[nH]c(O)c(/C=c3/cc4c(c(-c5ccc(F)c(OC)c5)n3)=Nc3ccccc3-4)c2c1 | -34.4% (active)
24 | N#CC1=C(/N=C/c2ccccc2)Oc2c(ccc3ccccc23)C1c1ccccc1 (centres undefined) | -2.72% (active)
25 | CC(=O)C(C)Cc1cc2c(cc1C)C(C)(C)CCC2(C)C (centres undefined) | 108%
26 | Cc1ccc(Nc2nc(N)nc(CSCC(=O)NN)n2)cc1 | 105%
27 | Cc1ccc(-c2c(-c3ccccc3)c(=O)oc3ccc(C)cc23)cc1 | 117%
28 | N#C/C(=C\c1ccc2c(c1)OCO2)n1nnc2cc(F)c(F)cc21 | 31.8%
29 | Cc1cccc(Cc2cnc(NC(=O)/C=C/c3ccco3)s2)c1 | -2.76% (active)
30 | N=C(N)c1ccc(-c2ccc(-c3cncc4ccccc34)s2)s1 | -85.5% (active)
31 | COc1ccc2occ(C3=C(c4c[nH]c5ccccc45)C(=O)N(O)C3=O)c2c1 | 98.9%
32 | C=C(C)[C@@H]1CC[C@]2(C(=O)NC3CCCCC3)CC[C@]3(C)[C@H](CC[C@@H]4[C@@]5(C)CCCNC(C)(C)[C@@H]5CC[C@]43C)[C@@H]12 | 64.8%
33 | O=C(/C=C/c1ccco1)c1ccc(Nc2nc(Nc3ccc(F)cc3)nc(Nc3ccc(Cl)cc3)n2)cc1 | 75%
34 | COC(=O)[C@]12CC[C@@H](C)[C@H](C)[C@@H]1C1=CC[C@@H]3[C@@]4(C)C(C=O)=C[C@@](C)(COC(=O)c5ccco5)[C@@H]4C(=O)C[C@@]3(C)[C@]1(C)CC2 | 40.4%
35 | COc1cccc(-c2nn(-c3ccccc3)cc2-c2ccnc(NCCNC(=O)Nc3ccc(Cl)c(Cl)c3)c2)c1 | -6.87% (active)
36 | Cc1cc(N2CCCC2)nc(NCc2cc(Nc3ccnc4cc(Cl)ccc34)ccc2F)n1 | -86.9% (active)
37 | COc1cc(/C=C/C(=O)c2c(C)nc3ccccc3c2C)ccc1OCCCN1CCN(C(=O)c2ccco2)CC1 | 97.9%

Tested on: HS 578T breast
Experiment: as above
Settings: 10 µM unless noted

Row | Compound | growth
38 | N#Cc1c(N)nc(NCCO)nc1-c1ccc(F)cc1 | 92.5%
39 | CC/C=C\C[C@H](O)C/C=C1/C(=O)C=C[C@@H]1C/C=C\CCCCO | 75.6%
40 | FC(F)(F)c1cc(Nc2ccc3cc(OCCCN4CCOCC4)ccc3n2)ccc1Cl | 6.22% (active)
41 | N#C/C(=C\c1ccc(Br)cc1)n1nnc2cc(F)c(F)cc21 | 56.1%
42 | CNC(=O)NCC1OC(n2cnc3c(NC(=O)Nc4ccccc4)ncnc32)C(O[Si](C)(C)C(C)(C)C)C1CC(=O)N(C)OC (centres undefined) | 3.64% (active)
43 | CN(C)CC1C(=O)O[C@H]2[C@H]1CC/C(COC(=O)c1cc3ccccc3[nH]1)=C\CC[C@@]1(C)O[C@@H]21 (some centres undefined) | -3.98% (active)
44 | S=C(Cc1ccc2c(c1)CCCC2)N1CCOCC1 | 115%
45 | Cc1cc(Cl)nc(NCc2cc(Nc3ccnc4cc(Cl)ccc34)ccc2F)n1 | 66.7%
46 | COC(=O)[C@]12CC[C@@H](C)[C@H](C)[C@@H]1C1=CC[C@@H]3[C@@]4(C)C(C=O)=C[C@@](C)(CO)[C@@H]4[C@H](O)C[C@@]3(C)[C@]1(C)CC2 | -15.6% (active)
47 | CCN1CCN(c2cc(C)nc(NCc3cc(Nc4ccnc5cc(Cl)ccc45)ccc3F)n2)CC1 | 71.4%
48 | C=CCOC1=CC(=O)c2ccccc2C1=O | 81.7%
49 | COc1ccc(-c2nc(SC(C)C)nc(NNC(N)=S)c2C#N)cc1 | 54.9%
50 | Cc1cc(C)c2c(-c3nnc(N)s3)cc(=O)oc2c1 | 92.4%
51 | Oc1c(CN2CCCC2)cc(COCc2ccc(Br)cc2)c2cccnc12 | 45.2%
52 | O=[N+]([O-])c1ccc(-c2cc(-c3ccc(Nc4nc(Nc5ccc(Cl)cc5)nc(Nc5ccc(Cl)cc5)n4)cc3)no2)cc1 | 99.9%
53 | O=C1/C(=C/c2ccc(F)cc2)C=C(c2ccccc2)N1CCc1ccccc1 | 42.1%
54 | O=C(O)c1ccc2c(c1Cl)C(=O)c1ccccc1C2=O | 123%
55 | COc1cc(N=Nc2ccc(N)cc2)c(OC)cc1N=Nc1ccccc1.[Cl][Zn][Cl] | 107%
56 | O=[N+]([O-])c1ccc(OCCO)cc1 | 99.5%

Row | Compound | growth
57 | CCN(CC)c1nc(SCC(=O)Nc2nc3ccc(C)cc3s2)nc(-c2ccccc2)c1C#N | 83.4%
58 | Cc1cc(NCCCCNc2ccnc3cc(Cl)ccc23)nc(Nc2ccc(C(=O)N3CCCC3)cc2)n1 | 89.8%
59 | COc1ccc(-c2nc3c(c(=O)n2C(C)=O)C(c2ccc(Cl)cc2)c2sc4c(Cl)cccc4c2O3)cc1 (centres undefined) | -15.6% (active)
60 | COc1ccc2[nH]c(O)c(/C=c3/cc4c(c(-c5ccc(F)c(OC)c5)n3)=Nc3ccccc3-4)c2c1 | 84.7%
61 | N#CC1=C(/N=C/c2ccccc2)Oc2c(ccc3ccccc23)C1c1ccccc1 (centres undefined) | 18.5%
62 | CC(=O)C(C)Cc1cc2c(cc1C)C(C)(C)CCC2(C)C (centres undefined) | 102%
63 | Cc1ccc(Nc2nc(N)nc(CSCC(=O)NN)n2)cc1 | 90.9%
64 | Cc1ccc(-c2c(-c3ccccc3)c(=O)oc3ccc(C)cc23)cc1 | 99.6%
65 | N#C/C(=C\c1ccc2c(c1)OCO2)n1nnc2cc(F)c(F)cc21 | 84.7%
66 | Cc1cccc(Cc2cnc(NC(=O)/C=C/c3ccco3)s2)c1 | 14.8%
67 | N=C(N)c1ccc(-c2ccc(-c3cncc4ccccc34)s2)s1 | -49.6% (active)
68 | COc1ccc2occ(C3=C(c4c[nH]c5ccccc45)C(=O)N(O)C3=O)c2c1 | 95.7%
69 | C=C(C)[C@@H]1CC[C@]2(C(=O)NC3CCCCC3)CC[C@]3(C)[C@H](CC[C@@H]4[C@@]5(C)CCCNC(C)(C)[C@@H]5CC[C@]43C)[C@@H]12 | 78.8%
70 | O=C(/C=C/c1ccco1)c1ccc(Nc2nc(Nc3ccc(F)cc3)nc(Nc3ccc(Cl)cc3)n2)cc1 | 81.5%
71 | COC(=O)[C@]12CC[C@@H](C)[C@H](C)[C@@H]1C1=CC[C@@H]3[C@@]4(C)C(C=O)=C[C@@](C)(COC(=O)c5ccco5)[C@@H]4C(=O)C[C@@]3(C)[C@]1(C)CC2 | 65.3%
72 | COc1cccc(-c2nn(-c3ccccc3)cc2-c2ccnc(NCCNC(=O)Nc3ccc(Cl)c(Cl)c3)c2)c1 | -22.1% (active)
73 | Cc1cc(N2CCCC2)nc(NCc2cc(Nc3ccnc4cc(Cl)ccc34)ccc2F)n1 | -34.5% (active)
74 | COc1cc(/C=C/C(=O)c2c(C)nc3ccccc3c2C)ccc1OCCCN1CCN(C(=O)c2ccco2)CC1 | 82.1%
